Data reported in PubChem BioAssay AID1429 (The Scripps Research Institute Molecular Screening Center, 2008).
The other results are listed elsewhere or left out. Activity calls are given as the source filed them.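 How the source made its calls: active means inhibition above the hit threshold that was computed for the earlier primary screen (cut at about 30% in these data); inactive means the rest.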

What follows are compounds tested against Sphingosine 1-phosphate receptor 3 (Homo sapiens) (UniProt Q99500) (assay: blockers of human S1P3 signalling – cell-based, confirmation (AID 1429;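 further: 0% = S1P-stimulated wells and 100% = unstimulated DMSO-only wells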)). Conditions: CHO S1P3 NFAT-BLA reporter, FRET, antagonist mode; at 4.98 µM; hits give high values.
Chain of Sphingosine 1-phosphate receptor 3 (Homo sapiens) (Q99500 whole entry, looked up): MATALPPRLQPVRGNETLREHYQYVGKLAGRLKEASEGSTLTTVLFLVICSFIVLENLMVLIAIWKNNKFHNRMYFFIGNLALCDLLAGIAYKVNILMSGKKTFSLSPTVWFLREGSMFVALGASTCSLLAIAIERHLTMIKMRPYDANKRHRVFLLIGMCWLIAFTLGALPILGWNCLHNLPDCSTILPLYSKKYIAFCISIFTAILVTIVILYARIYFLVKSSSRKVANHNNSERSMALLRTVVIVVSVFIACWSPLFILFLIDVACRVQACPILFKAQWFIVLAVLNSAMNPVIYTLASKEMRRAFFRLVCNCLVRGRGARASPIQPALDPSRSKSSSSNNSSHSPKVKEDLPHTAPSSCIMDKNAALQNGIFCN
`CC[C@H]1CN2CCc3cc(OC)c(OC)cc3[C@@H]2C[C@@H]1C[C@H]1NCCc2cc(OC)c(OC)cc21` was tested, and the inhibition was 109% (active).
`Nc1c(C(=O)c2cccs2)sc2nsc(SCCN3CCCCC3)c12` was tested, and the inhibition was 18.8% (inactive).
In the case of `CCOC(=O)C1=C(C)N=C2c3ccccc3C(=O)C2C1c1ccc(Br)cc1` (stereo not given), the inhibition is reported as 77.8% (active).
In the case of `O=C(N/N=C/c1coc2ccccc2c1=O)c1cc2ccccc2o1`, the inhibition is reported as -18.6% (inactive).
`Cc1ccc(NC(=O)CN(C)CC(=O)Nc2cccc(F)c2)cc1[N+](=O)[O-]` was tested, and the inhibition was 12.6% (inactive).
With `CCN1/C(=C\c2ccc3ccccc3[n+]2CC)Sc2cc(C)ccc21` the inhibition was 10.8% (inactive).
With `CSc1ccc(CN(C)CC(=O)NCc2ccc(F)cc2)cc1` the inhibition was -9.96% (inactive).
With `S=C(NCCc1ccccc1)NCC1CCCO1` (stereo not given) the inhibition was -4.63% (inactive).
For `CC(=O)c1c(C)[nH]c(C(=O)COC(=O)c2cccc(S(=O)(=O)N(C)c3ccccc3)c2)c1C`, the inhibition was 10.9% (inactive).
For `CC(C)Oc1ccccc1C(=O)NC(CO)C(=O)O` (stereo not given), the inhibition was -23.6% (inactive).
